The supplement of paper PMC9334596
Where “and” joins values, the source holds several entries; their conditions need not be identical. Equal entries are not always repeated. The full ranking holds about 5,300 compounds; the median of “PER2::LUC luminescence relative to vehicle control” is about 0.96, and the highest 2% start at about 1.3. Shown is part of a subset that was picked to be rich in the highest values.

System: mPer2Luc MEF
Experiment: PER2::LUC luminescence relative to vehicle control (fold of vehicle); higher = higher PER2::LUC reporter signal
Details: 10 µM
Method in brief: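 The value is PER2::LUC luminescence expressed as fold of vehicle control. Mouse embryonic fibroblasts carrying the mPer2Luc reporter were seeded at ~3000 cells per well in 384-well plates and grown in DMEM with 10% FBS at 37 °C and 5% CO2. Compounds from commercial libraries were added at 10 μM 48 h after seeding, and luminescence was read with the ONE-Glo luciferase assay system 24 h and 30 h after treatment, followed by an alamarBlue viability assay.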

With `CCOC(=O)c1cc(OC)c(OC)cc1NC(=O)c1cc(OC)c(OC)c(OC)c1` the “PER2::LUC luminescence” value (time after treatment 24 h) was 1.08 and the “PER2::LUC luminescence” value (time after treatment 30 h) was 1.16.

With `CCOC(=O)CCCCCCCCCCCN(C)C(=O)CO[C@H](C)[C@@H](C)OCC(=O)N(C)CCCCCCCCCCCC(=O)OCC` the “PER2::LUC luminescence” value (time after treatment 24 h) was 1.2 and the “PER2::LUC luminescence” value (time after treatment 30 h) was 1.08.

For `O=C(Nc1ccc(C(F)(F)F)cn1)c1cccc2cccnc12`, the “PER2::LUC luminescence” value (time after treatment 24 h) was 1.02 and the “PER2::LUC luminescence” value (time after treatment 30 h) was 1.03.

For `COc1cccc2oc(-c3ccccc3)cc(=O)c12`, the “PER2::LUC luminescence” value (time after treatment 24 h) was 1.41 and the “PER2::LUC luminescence” value (time after treatment 30 h) was 1.43.

With `O=C(O)c1cc(=O)c2c(Cl)cc(Cl)cc2[nH]1` the “PER2::LUC luminescence” value (time after treatment 24 h) was 1.04 and the “PER2::LUC luminescence” value (time after treatment 30 h) was 1.

For `COCCOC(=O)C1=C(C)NC(C)=C(C(=O)OC(C)C)C1c1cccc([N+](=O)[O-])c1` (configuration not stated), the “PER2::LUC luminescence” value (time after treatment 24 h) was 1.13 and the “PER2::LUC luminescence” value (time after treatment 30 h) was 1.17.

For `C[C@@H]1O[C@@H](OC[C@H]2O[C@@H](Oc3cc(O)c4c(=O)cc(-c5ccc(O)cc5)oc4c3)[C@H](O)[C@@H](O)[C@@H]2O)[C@H](O)[C@H](O)[C@H]1O`, the “PER2::LUC luminescence” value (time after treatment 24 h) was 0.948 and the “PER2::LUC luminescence” value (time after treatment 30 h) was 0.927.

For `COc1ccccc1C(=O)Nc1cccc(NC(=O)c2cccc(C)c2)c1`, the “PER2::LUC luminescence” value (time after treatment 24 h) was 0.917 and the “PER2::LUC luminescence” value (time after treatment 30 h) was 0.985.

In the case of `Cc1cc(=O)oc2cc(O)ccc12`, the “PER2::LUC luminescence” value (time after treatment 24 h) is reported as 1.01 and 1.08 and 0.784 and the “PER2::LUC luminescence” value (time after treatment 30 h) is reported as 0.94 and 0.807 and 0.997.

`NS(=O)(=O)c1ccc(C(=O)O)cc1` was tested, and the “PER2::LUC luminescence” value (time after treatment 24 h) was 0.746 and the “PER2::LUC luminescence” value (time after treatment 30 h) was 1.06.

`CCC[C@@H]1C[C@@H](C(=O)N[C@@H]([C@H]2O[C@H](SC)[C@H](OP(=O)(O)O)[C@@H](O)[C@H]2O)[C@H](C)Cl)N(C)C1` was tested, and the “PER2::LUC luminescence” value (time after treatment 24 h) was 1.07 and the “PER2::LUC luminescence” value (time after treatment 30 h) was 1.01.

For `CON(Cc1ccc(F)cc1)C(=O)/C=C(\O)C(=O)O`, the “PER2::LUC luminescence” value (time after treatment 24 h) was 0.942 and the “PER2::LUC luminescence” value (time after treatment 30 h) was 0.968.

With `NCCOCCOCCNC(=O)Cc1ccc(Nc2nc(NCc3ccc(F)cc3)nc(NCC3CCCCC3)n2)cc1` the “PER2::LUC luminescence” value (time after treatment 24 h) was 1.09 and the “PER2::LUC luminescence” value (time after treatment 30 h) was 1.03.

With `COc1cc(-c2coc3cc(OC)c(OC)c(OC)c3c2=O)cc(OC)c1OC` the “PER2::LUC luminescence” value (time after treatment 24 h) was 0.972 and the “PER2::LUC luminescence” value (time after treatment 30 h) was 0.969.

With `NS(=O)(=O)c1ccc(-c2c(-c3ccccc3)noc2C(F)F)cc1` the “PER2::LUC luminescence” value (time after treatment 24 h) was 1.04 and the “PER2::LUC luminescence” value (time after treatment 30 h) was 1.

For `CN(C)Cc1nc(-c2cn(C)c3ccccc23)no1`, the “PER2::LUC luminescence” value (time after treatment 24 h) was 0.847 and the “PER2::LUC luminescence” value (time after treatment 30 h) was 0.949.

`CCN(CC)CCNC(=O)c1ccc(N)cc1` was tested, and the “PER2::LUC luminescence” value (time after treatment 24 h) was 1.11 and the “PER2::LUC luminescence” value (time after treatment 30 h) was 1.27.

In the case of `NC(=O)c1ccc2nc(-c3ccc(Oc4ccc(Cl)cc4)cc3)[nH]c2c1`, the “PER2::LUC luminescence” value (time after treatment 24 h) is reported as 1.29 and the “PER2::LUC luminescence” value (time after treatment 30 h) is reported as 1.16.

`N#CC[C@H](C1CCCC1)n1cc(-c2ncnc3[nH]ccc23)cn1` was tested, and the “PER2::LUC luminescence” value (time after treatment 24 h) was 0.99 and the “PER2::LUC luminescence” value (time after treatment 30 h) was 1.13.

With `COc1cccc(-c2ccc(NC(=O)C3=C(C(=O)O)CCC3)c(F)c2)c1` the “PER2::LUC luminescence” value (time after treatment 24 h) was 1.43 and the “PER2::LUC luminescence” value (time after treatment 30 h) was 1.75.

For `CC(Cc1ccccc1)(NC(=O)CN)c1ccccc1` (racemic), the “PER2::LUC luminescence” value (time after treatment 24 h) was 0.964 and the “PER2::LUC luminescence” value (time after treatment 30 h) was 1.04.

In the case of `O=c1cc(-c2ccccc2F)[nH]c2cc3c(cc12)OCO3`, the “PER2::LUC luminescence” value (time after treatment 24 h) is reported as 0.9 and the “PER2::LUC luminescence” value (time after treatment 30 h) is reported as 0.871.

For `CNc1ncnc2c1ncn2[C@H]1C[C@H](O)[C@@H](CO)O1`, the “PER2::LUC luminescence” value (time after treatment 24 h) was 1.04 and the “PER2::LUC luminescence” value (time after treatment 30 h) was 0.963.

With `O=c1c(O)c(-c2ccc(O)cc2O)oc2cc(O)cc(O)c12` the “PER2::LUC luminescence” value (time after treatment 24 h) was 0.955 and the “PER2::LUC luminescence” value (time after treatment 30 h) was 0.963.

With `CO/N=C(\C(=O)N[C@@H]1C(=O)N2C(C(=O)[O-])=C(C[n+]3ccc(N)n3CCO)CS[C@H]12)c1csc(N)n1` the “PER2::LUC luminescence” value (time after treatment 24 h) was 1.12 and the “PER2::LUC luminescence” value (time after treatment 30 h) was 1.1.

In the case of `CCCCNc1cc(C(=O)O)cc(S(N)(=O)=O)c1Oc1ccccc1`, the “PER2::LUC luminescence” value (time after treatment 24 h) is reported as 1.21 and the “PER2::LUC luminescence” value (time after treatment 30 h) is reported as 1.86.

With `C/C(O)=C(\C#N)C(=O)Nc1ccc(C(F)(F)F)cc1` the “PER2::LUC luminescence” value (time after treatment 24 h) was 1.32 and 1.08 and the “PER2::LUC luminescence” value (time after treatment 30 h) was 1.56 and 1.07.

In the case of `CN1C(=O)N[C@H](Cc2c[nH]c3c(Cl)cccc23)C1=O`, the “PER2::LUC luminescence” value (time after treatment 24 h) is reported as 0.87 and the “PER2::LUC luminescence” value (time after treatment 30 h) is reported as 0.819.

In the case of `N=C(N)SCc1ccc(CSC(=N)N)s1`, the “PER2::LUC luminescence” value (time after treatment 24 h) is reported as 1.01 and 0.976 and the “PER2::LUC luminescence” value (time after treatment 30 h) is reported as 1.01 and 0.977.

`CC1=C(/C=C/C(C)=C/C=C/C(C)=C/C(=O)Nc2ccc(O)cc2)C(C)(C)CCC1` was tested, and the “PER2::LUC luminescence” value (time after treatment 24 h) was 0.452 and 1.09 and the “PER2::LUC luminescence” value (time after treatment 30 h) was 0.603 and 1.06.

For `CC(C)C[C@H](N)C(=O)N[C@H](C(=O)N[C@H](C(=O)N[C@@H](Cc1ccc(O)cc1)C(=O)N1CCC[C@H]1C(=O)N[C@@H](Cc1c[nH]c2ccccc12)C(=O)N[C@H](C(=O)N[C@@H](CCC(N)=O)C(=O)N[C@@H](CCCN=C(N)N)C(=O)O)[C@@H](C)O)C(C)C)C(C)C`, the “PER2::LUC luminescence” value (time after treatment 24 h) was 0.942 and the “PER2::LUC luminescence” value (time after treatment 30 h) was 0.916.

With `c1ccc2c(Cc3c[nH]c4ccccc34)c[nH]c2c1` the “PER2::LUC luminescence” value (time after treatment 24 h) was 0.956 and 0.816 and the “PER2::LUC luminescence” value (time after treatment 30 h) was 1.02 and 0.84.

For `C=CCSSSCC=C`, the “PER2::LUC luminescence” value (time after treatment 24 h) was 1.32 and the “PER2::LUC luminescence” value (time after treatment 30 h) was 1.05.

`Nn1cc(Br)c(=O)[nH]c1=O` was tested, and the “PER2::LUC luminescence” value (time after treatment 24 h) was 0.972 and the “PER2::LUC luminescence” value (time after treatment 30 h) was 0.954.

In the case of `CC(C)Oc1ccc2c(=O)c(-c3ccccc3)coc2c1`, the “PER2::LUC luminescence” value (time after treatment 24 h) is reported as 1.9 and the “PER2::LUC luminescence” value (time after treatment 30 h) is reported as 1.92.

For `O=C(O)c1cc(=O)c2ccccc2o1`, the “PER2::LUC luminescence” value (time after treatment 24 h) was 0.998 and 1.05 and the “PER2::LUC luminescence” value (time after treatment 30 h) was 0.946 and 1.14.

With `COc1ccc2cc(CCC(C)=O)ccc2c1` the “PER2::LUC luminescence” value (time after treatment 24 h) was 1.75 and the “PER2::LUC luminescence” value (time after treatment 30 h) was 1.7.

`CCCCCCCCOC(=O)C=Cc1ccc(OC)cc1` was tested, and the “PER2::LUC luminescence” value (time after treatment 24 h) was 1.04 and the “PER2::LUC luminescence” value (time after treatment 30 h) was 1.09.

`N[C@H](CC(=O)O)C(=O)O` was tested, and the “PER2::LUC luminescence” value (time after treatment 24 h) was 1.09 and the “PER2::LUC luminescence” value (time after treatment 30 h) was 1.08.

`O=c1ncc(F)c[nH]1` was tested, and the “PER2::LUC luminescence” value (time after treatment 24 h) was 0.979 and the “PER2::LUC luminescence” value (time after treatment 30 h) was 0.911.

With `CC(=O)Nc1ccc(C(=O)O)cc1` the “PER2::LUC luminescence” value (time after treatment 24 h) was 1.03 and the “PER2::LUC luminescence” value (time after treatment 30 h) was 0.901.

In the case of `CC(=O)O[C@@H]1C[C@@]23C[C@@]24CC[C@H](O[C@@H]2OC[C@@H](O)[C@H](O)[C@H]2O)C(C)(C)[C@@H]4CC[C@H]3[C@]2(C)C[C@@H]3O[C@]4(C[C@@H](C)[C@@H]3[C@@]12C)O[C@H](O)[C@@]1(C)O[C@@H]41`, the “PER2::LUC luminescence” value (time after treatment 24 h) is reported as 0.888 and the “PER2::LUC luminescence” value (time after treatment 30 h) is reported as 0.982.

With `Cc1ccccc1CNc1ncnc2c1ncn2[C@@H]1O[C@H](CO)[C@@H](O)[C@H]1O` the “PER2::LUC luminescence” value (time after treatment 24 h) was 1.35 and the “PER2::LUC luminescence” value (time after treatment 30 h) was 1.28.

With `CCOc1ccc(C(=O)c2ccc(OC)c(O)c2O)cc1` the “PER2::LUC luminescence” value (time after treatment 24 h) was 0.983 and the “PER2::LUC luminescence” value (time after treatment 30 h) was 0.916.

With `CC(Oc1ccccc1)C(=O)N[C@@H]1C(=O)N2[C@@H]1SC(C)(C)[C@@H]2C(=O)O` (some centres not stated) the “PER2::LUC luminescence” value (time after treatment 24 h) was 1.02 and the “PER2::LUC luminescence” value (time after treatment 30 h) was 0.902.

For `CCCCCCCCCCC1=C(C)C(=O)C(OC)=C(OC)C1=O`, the “PER2::LUC luminescence” value (time after treatment 24 h) was 1.02 and the “PER2::LUC luminescence” value (time after treatment 30 h) was 0.992.
